Experimental data: PubChem BioAssay (Tox21)
Results filed as inconclusive are left out. Active and inactive are the calls of the source. Unless noted, calls come from the whole dose curve; as a rule, active = well fitted curve in the direction sought with a large enough effect in the repeat runs; inconclusive = weak or mixed curves; inactive = no such curve, though single readings can be large; an effect the other way counts as inactive or inconclusive.

Legend:
[1] = biological target: Thyrotropin receptor (Homo sapiens) (UniProt P16473); assay: qHTS assay to identify small molecule antagonists of the thyroid stimulating hormone receptor (TSHR) signaling pathway (AID 1259385; calls by dose curve; note: nearly all actives have a fitted effect of over 20% in size)
Method in brief: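 Antagonist mode: compound-treated TSHR-expressing HEK293 cells were stimulated with 1.5 ng/mL TSH (final) in presence of Ro20-1724 for 30 min at RT. HTRF cAMP detection after 1 h; each compound tested at 15 concentrations, triplicate.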

[2] = qHTS assay to identify small molecule agonists of the estrogen receptor alpha (ER-alpha) signaling pathway in the presence of an antagonist - cell viability counter screen (AID 1259386);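 note: series mostly up to about 92 µM; cells exposed to compounds for 22 h at 37 °C before the viability read; nearly all actives have a fitted effect of over 30% in size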
Method in brief: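 Viability counter screen using VM7Luc4E2 (full-length ER-alpha, four ERE-luciferase). The cells were treated with compounds alongside ICI-182,780 10.0nM for 22hr, and live-cell protease fluorescence was quantified with CellTiter-Fluor.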

[3] = biological target: Progesterone receptor (Homo sapiens) (UniProt P06401); assay: qHTS assay to identify small molecule agonists of the progesterone receptor (PR) signaling pathway (AID 1346784; calls by dose curve; note: nearly all actives have a fitted effect of over 30% in size)
Method in brief: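 The screen uses PR-UAS-bla HEK 293T cells in charcoal-stripped serum (2%). Compounds are applied for 16 hr at 37C after a 6 hr pre-incubation, and reporter activity is detected with a FRET beta-lactamase substrate after 2 hr at room temperature.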

[4] = qHTS assay to identify small molecule antagonists of the progesterone receptor (PR) signaling pathway - cell viability counter screen (AID 1346798); note: series mostly up to about 92 µM; nearly all actives have a fitted effect of over 50% in size
Method in brief: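 Viability was determined by ATP-based luminescence (CellTiter-Glo) in PR-UAS-bla HEK293T cells cultured in 2% charcoal-stripped serum and incubated 16 hr with compounds under R5020 stimulation.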

[5] = qHTS assay to identify small molecule agonists of the TGF-beta/Smad signaling pathway - cell viability counter screen (AID 1346829); note: top concentration of the series differs between compounds; nearly all actives have a fitted effect of over 45% in size
Method in brief: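 Compound-treated SBE-bla HEK 293T cells (5 hr, 37 C) were assessed for viability with CellTiter-Glo in parallel with the reporter read.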

[6] = qHTS assay to identify small molecule agonists of the TGF-beta/Smad signaling pathway (AID 1346859; active = well fitted activation curve with a large enough effect in the signal ratio in the repeat runs, not every such curve was filed as active; the % refers to the signal ratio; note: series mostly up to about 77 µM)
Method in brief: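 Dual-wavelength fluorescence (460/530 nm emission) quantified beta-lactamase expression under the Smad binding element in HEK 293T cells following 5 hr compound treatment at 37 C.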

[7] = biological target: Thyrotropin-releasing hormone receptor (Homo sapiens) (UniProt P34981); assay: qHTS assay to identify small molecule antagonists of the thyrotropin-releasing hormone receptor (TRHR) signaling pathway (AID 1346877; active = well fitted inhibition curve with a large enough effect in the repeat runs, not every such curve was filed as active; note: series mostly up to about 51 µM)
Method in brief: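 Following an 18 h incubation at 37 °C and a 2 h calcium dye load, TRHR-HEK293 cells were exposed to compound (5 min, room temperature) and challenged with TRH, 1 nM final.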

[8] = biological target: Thyrotropin-releasing hormone receptor (Homo sapiens) (UniProt P34981); assay: qHTS assay to identify small molecule agonists of the thyrotropin-releasing hormone receptor (TRHR) signaling pathway (AID 1346891; calls by dose curve;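 note: HEK293 cells expressing TRHR with calcium dye readout; series mostly up to about 58 µM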)
Method in brief: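 Kinetic fluorescence (3 min, 1 s intervals) reported intracellular calcium after compound transfer onto TRHR-Hek293 cells pre-loaded with dye for 2 h at 37 °C.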

[9] = Human pregnane X receptor (PXR) small molecule agonists, qHTS cell viability counter screen (AID 1346977); note: nearly all actives have a fitted effect of over 50% in size
Method in brief: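 HepG2 cells stably carrying the PXR-Luc reporter are cultured with 5% charcoal-stripped FBS and treated with compounds for 24hr. CellTiter-Fluor is added at 23hr and fluorescence is read after 1hr.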

[10] = Caspase-3/7 induction in HepG2 cells by small molecules, qHTS assay (AID 1346978); note: nearly all actives have a fitted effect of over 15% in size
Method in brief: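 Caspase-3/7 induction was measured by Caspase-Glo 3/7 luminescence (30 min, room temperature) after a 17 hr compound exposure of wild-type HepG2 cells seeded at 2,000 per well and pre-incubated 5 hr.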

[11] = Caspase-3/7 induction in CHO-K1 cells by small molecules, qHTS cell viability counter screen (AID 1346979); note: nearly all actives have a fitted effect of over 35% in size
Method in brief: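 Seeding: 1,500 CHO-K1 cells/well. Rest: 5hr, 37C. Treatment: compounds in DMSO, 16hr. Read: CellTiter-Fluor, 1hr, fluorescence.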

[12] = Caspase-3/7 induction in CHO-K1 cells by small molecules, qHTS assay (AID 1346980); note: nearly all actives have a fitted effect of over 15% in size
Method in brief: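 Luminescent Caspase-Glo 3/7 read (30min, room temperature) quantified apoptosis induction. Cells were wild-type CHO-K1, treated with compound for 17hr at 37 C and 5% CO2.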

[13] = Caspase-3/7 induction in HepG2 cells by small molecules, qHTS cell viability counter screen (AID 1346981); note: series mostly up to about 92 µM; nearly all actives have a fitted effect of over 30% in size
Method in brief: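 Viability determined by CellTiter-Fluor fluorescence in HepG2 wells also used for the luminescent Caspase-Glo 3/7 read. Compounds were present for 16 hr at 37 C, 5% CO2 before reagent addition.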

[14] = biological target: Nuclear receptor subfamily 1 group I member 2 (Homo sapiens) (UniProt O75469); assay: Human pregnane X receptor (PXR) small molecule agonists, qHTS assay (AID 1346982); note: nearly all actives have a fitted effect of over 35% in size; note: potency is the fitted concentration of half-maximal effect
Method in brief: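 Compound-induced hPXR transactivation of a CYP3A4 luciferase reporter was scored in HepG2 PXR-Luc cells over 24 hr at 37 C, 5% CO2, by luminescence.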

[15] = biological target: Cytochrome P450 2D6 (Homo sapiens) (UniProt P10635); assay: Cytochrome P450 Family 2 Subfamily D Member 6 (CYP2D6) small molecule antagonists: luciferase reporter qHTS assay (AID 1671196); note: nearly all actives have a fitted effect of over 50% in size; note: potency is the fitted concentration of half-maximal effect
Method in brief: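 Each well received CYP2D6 with its proluciferin substrate and chemical, sat 10 min, then got NADPH regeneration solution for 1 h at room temperature. Luminescence in RLU served as the activity measure.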

[16] = biological target: Progesterone receptor (Homo sapiens) (UniProt P06401); assay: qHTS assay to identify small molecule antagonists of the progesterone receptor (PR) signaling pathway (AID 1346795; active = well fitted inhibition curve with a large enough effect in the signal ratio in the repeat runs, not every such curve was filed as active; the % refers to the signal ratio; note: potency is the fitted concentration of half-maximal effect)
Method in brief: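 After 6 hr plating at 37C in 2% stripped-serum medium, PR-UAS-bla HEK293T cells got compounds, then 1 nM R5020. Sixteen hours later, LiveBLAzer substrate was applied for 2 hr at room temperature and fluorescence was recorded.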

[17] = qHTS assay to identify small molecule agonists of the progesterone receptor (PR) signaling pathway - cell viability counter screen (AID 1346799; calls by dose curve; note: nearly all actives have a fitted effect of over 45% in size)
Method in brief: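 Viability was scored by ATP luminescence (CellTiter-Glo, 30 min, room temperature) in the same wells used for the reporter readout, after 16 hr compound exposure of PR-UAS-bla HEK293T cells.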

[18] = qHTS assay to identify small molecule antagonists of the TGF-beta/Smad signaling pathway - cell viability counter screen (AID 1346824); note: nearly all actives have a fitted effect of over 50% in size
Method in brief: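 Cytotoxicity counter-screen run in the same wells as the beta-lactamase Smad reporter read: CellTiter-Glo luminescence after 30 min at room temperature. HEK 293T SBE-bla cells had 5 hr compound exposure at 37 C with TGF-beta1 (0.25 ng/mL stock).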

[19] = biological target: Nuclear receptor subfamily 1 group I member 2 (Rattus norvegicus) (UniProt Q9R1A7); assay: Rat pregnane X receptor (rPXR) activation by small molecules, qHTS assay (AID 1346983); details: rPXR luciferase reporter cells, One-Glo luminescence, 24 h; max activation: stronger effect = higher value; note: nearly all actives have a fitted effect of over 20% in size; note: potency is the fitted concentration of half-maximal effect
Method in brief: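 Luminescent readout (One-Glo luciferase, 30 min room temperature) followed 24 hr compound treatment at 37 C of rPXR cells plated 2,000 per well and preincubated 5hr; qHTS format with compounds delivered in DMSO.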

[20] = biological target: Nuclear receptor subfamily 1 group I member 2 (Homo sapiens) (UniProt O75469); assay: Human pregnane X receptor (PXR) activation by small molecules, qHTS assay (AID 1346985); note: nearly all actives have a fitted effect of over 40% in size
Method in brief: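 DPX-2 cells (HepG2 co-transfected with a PXR response element and a CYP3A4-promoter luciferase construct) were seeded at 2,000 per well, rested 5 hr at 37C, then exposed to DMSO-dissolved compounds for 24 hr. Activation was read as luciferase luminescence.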
% is set by controls: 0 for no effect and ±100 for the full control effect.

Chain of Nuclear receptor subfamily 1 group I member 2 (Homo sapiens) (O75469 whole entry, looked up): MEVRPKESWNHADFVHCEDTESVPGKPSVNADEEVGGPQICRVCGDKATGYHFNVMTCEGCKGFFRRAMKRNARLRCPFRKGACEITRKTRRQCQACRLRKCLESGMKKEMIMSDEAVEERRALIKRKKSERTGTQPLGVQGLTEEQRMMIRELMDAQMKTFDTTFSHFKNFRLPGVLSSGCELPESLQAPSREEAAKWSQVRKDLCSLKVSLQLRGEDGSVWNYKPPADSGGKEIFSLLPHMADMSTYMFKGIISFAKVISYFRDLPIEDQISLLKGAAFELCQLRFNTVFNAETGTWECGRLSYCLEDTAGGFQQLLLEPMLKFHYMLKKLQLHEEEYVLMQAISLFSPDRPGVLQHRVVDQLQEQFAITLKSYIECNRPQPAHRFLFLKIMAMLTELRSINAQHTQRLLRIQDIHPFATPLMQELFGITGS
Chain of Thyrotropin receptor (Homo sapiens) (P16473 whole entry, looked up): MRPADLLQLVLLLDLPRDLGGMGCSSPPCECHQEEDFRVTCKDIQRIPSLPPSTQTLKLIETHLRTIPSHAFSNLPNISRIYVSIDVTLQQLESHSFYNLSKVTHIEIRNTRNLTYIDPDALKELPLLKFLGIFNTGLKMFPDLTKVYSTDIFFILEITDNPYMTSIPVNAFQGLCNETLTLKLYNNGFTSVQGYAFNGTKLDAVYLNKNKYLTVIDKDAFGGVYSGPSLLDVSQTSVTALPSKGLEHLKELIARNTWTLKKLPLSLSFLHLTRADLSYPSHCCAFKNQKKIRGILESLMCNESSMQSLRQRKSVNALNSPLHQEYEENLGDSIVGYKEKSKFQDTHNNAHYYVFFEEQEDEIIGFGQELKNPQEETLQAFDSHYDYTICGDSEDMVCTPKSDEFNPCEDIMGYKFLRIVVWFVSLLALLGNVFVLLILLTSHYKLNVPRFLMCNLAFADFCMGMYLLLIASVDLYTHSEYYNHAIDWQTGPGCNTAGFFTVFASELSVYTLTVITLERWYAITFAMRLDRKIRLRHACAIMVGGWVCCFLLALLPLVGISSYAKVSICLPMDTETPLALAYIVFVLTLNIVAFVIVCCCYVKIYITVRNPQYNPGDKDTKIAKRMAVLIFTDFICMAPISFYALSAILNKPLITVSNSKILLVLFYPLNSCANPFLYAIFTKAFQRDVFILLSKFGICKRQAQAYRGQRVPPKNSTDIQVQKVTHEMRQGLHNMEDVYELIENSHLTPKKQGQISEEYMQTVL
Chain of Progesterone receptor (Homo sapiens) (P06401 whole entry, looked up): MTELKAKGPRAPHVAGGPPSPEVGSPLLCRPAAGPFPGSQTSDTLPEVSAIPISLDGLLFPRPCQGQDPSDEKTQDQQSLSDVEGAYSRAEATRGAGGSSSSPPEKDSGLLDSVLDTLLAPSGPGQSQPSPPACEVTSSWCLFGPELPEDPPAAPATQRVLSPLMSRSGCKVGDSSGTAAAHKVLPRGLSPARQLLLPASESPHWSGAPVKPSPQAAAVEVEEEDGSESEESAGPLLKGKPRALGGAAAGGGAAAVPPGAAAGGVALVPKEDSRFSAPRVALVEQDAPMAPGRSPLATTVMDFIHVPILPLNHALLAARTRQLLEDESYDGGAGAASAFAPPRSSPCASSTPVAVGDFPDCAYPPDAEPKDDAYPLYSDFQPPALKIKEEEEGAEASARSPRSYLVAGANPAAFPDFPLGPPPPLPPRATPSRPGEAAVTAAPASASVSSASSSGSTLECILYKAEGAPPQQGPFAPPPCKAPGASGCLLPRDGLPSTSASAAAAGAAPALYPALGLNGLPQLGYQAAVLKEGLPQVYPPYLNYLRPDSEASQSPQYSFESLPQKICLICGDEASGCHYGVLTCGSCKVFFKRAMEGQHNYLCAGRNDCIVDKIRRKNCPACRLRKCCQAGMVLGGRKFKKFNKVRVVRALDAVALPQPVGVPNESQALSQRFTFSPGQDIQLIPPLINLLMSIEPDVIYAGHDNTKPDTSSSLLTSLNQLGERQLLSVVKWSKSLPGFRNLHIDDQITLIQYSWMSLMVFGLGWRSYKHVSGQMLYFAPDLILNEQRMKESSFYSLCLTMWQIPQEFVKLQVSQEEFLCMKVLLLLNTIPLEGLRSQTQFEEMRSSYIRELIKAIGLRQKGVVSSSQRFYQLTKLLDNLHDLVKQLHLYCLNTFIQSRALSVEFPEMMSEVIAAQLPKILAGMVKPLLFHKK
Chain of Thyrotropin-releasing hormone receptor (Homo sapiens) (P34981 whole entry, looked up): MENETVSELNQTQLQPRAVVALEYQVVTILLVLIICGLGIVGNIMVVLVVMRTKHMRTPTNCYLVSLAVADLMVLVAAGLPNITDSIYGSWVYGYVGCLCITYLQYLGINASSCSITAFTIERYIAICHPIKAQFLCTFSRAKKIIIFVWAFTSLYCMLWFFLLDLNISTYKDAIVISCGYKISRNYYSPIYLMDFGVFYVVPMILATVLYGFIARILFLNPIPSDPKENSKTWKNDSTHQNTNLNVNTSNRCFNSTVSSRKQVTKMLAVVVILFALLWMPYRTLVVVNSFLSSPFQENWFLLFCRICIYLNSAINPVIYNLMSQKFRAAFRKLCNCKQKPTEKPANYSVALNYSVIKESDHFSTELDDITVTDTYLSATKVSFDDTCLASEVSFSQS
Chain of Nuclear receptor subfamily 1 group I member 2 (Rattus norvegicus) (Q9R1A7 whole entry, looked up): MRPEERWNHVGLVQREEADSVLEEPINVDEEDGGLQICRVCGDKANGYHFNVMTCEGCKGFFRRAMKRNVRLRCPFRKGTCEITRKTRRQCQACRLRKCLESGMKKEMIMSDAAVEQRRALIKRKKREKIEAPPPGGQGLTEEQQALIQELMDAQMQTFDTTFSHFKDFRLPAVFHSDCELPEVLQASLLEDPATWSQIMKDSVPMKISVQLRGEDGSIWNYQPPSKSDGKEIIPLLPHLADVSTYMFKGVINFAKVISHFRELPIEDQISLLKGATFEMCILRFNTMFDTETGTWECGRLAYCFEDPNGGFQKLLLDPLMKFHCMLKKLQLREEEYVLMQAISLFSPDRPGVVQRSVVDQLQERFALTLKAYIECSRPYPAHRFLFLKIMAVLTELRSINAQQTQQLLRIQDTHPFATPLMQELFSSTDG
Chain of Cytochrome P450 2D6 (Homo sapiens) (P10635 whole entry, looked up): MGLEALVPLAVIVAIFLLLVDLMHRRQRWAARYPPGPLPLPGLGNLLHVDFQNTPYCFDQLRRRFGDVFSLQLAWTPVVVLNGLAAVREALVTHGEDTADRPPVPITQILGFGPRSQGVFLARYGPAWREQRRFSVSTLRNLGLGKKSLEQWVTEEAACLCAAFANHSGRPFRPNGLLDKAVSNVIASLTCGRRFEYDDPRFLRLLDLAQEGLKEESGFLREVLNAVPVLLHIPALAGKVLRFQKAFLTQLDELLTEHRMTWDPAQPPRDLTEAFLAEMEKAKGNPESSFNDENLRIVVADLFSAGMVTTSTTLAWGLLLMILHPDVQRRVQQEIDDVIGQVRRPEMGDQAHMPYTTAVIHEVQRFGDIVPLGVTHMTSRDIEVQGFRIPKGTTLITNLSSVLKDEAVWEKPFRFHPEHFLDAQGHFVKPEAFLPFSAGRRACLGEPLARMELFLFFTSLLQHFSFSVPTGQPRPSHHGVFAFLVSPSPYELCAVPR

N#Cc1ccc(CC(=O)c2cccc(C(F)(F)F)c2)cc1
inactive: Potency [1] | Potency [2] | Potency [3] | Potency [4] | outcome [5] | outcome [6] | outcome [7] | outcome [8] | Potency [9] | Potency [10] | Potency [11] | Potency [12] | Potency [13]

C/C(=C\C(C)CC(C)CC(C)C)C1CC(=O)OC1=O (centres undefined)
active: Potency [15] 35.6 µM
inactive: Potency [1] | Potency [2] | Potency [3] | outcome [5] | outcome [6] | outcome [7] | outcome [8] | Potency [9] | Potency [10] | Potency [11] | Potency [12] | Potency [13] | Potency [14]

Oc1ccc(CCNCCCCCCNCCc2ccccc2)cc1O
active: Potency [15] 15.5 µM
inactive: Potency [1] | Potency [3] | Potency [16] | Potency [4] | Potency [17] | outcome [18] | outcome [5] | outcome [6] | outcome [7] | outcome [8] | Potency [10] | Potency [12] | Potency [13] | Potency [14]

NCCOCCOCCN
inactive: Potency [1] | Potency [2] | Potency [3] | outcome [18] | outcome [5] | outcome [6] | outcome [7] | outcome [8] | Potency [9] | Potency [10] | Potency [11] | Potency [12] | Potency [14]

CC(=O)OCC(=O)[C@@]1(O)CC[C@H]2[C@@H]3CCC4=CC(=O)C=C[C@]4(C)[C@@]3(F)[C@@H](O)C[C@@]21C
inactive: Potency [1] | Potency [2] | Potency [17] | outcome [18] | outcome [5] | outcome [6] | outcome [7] | outcome [8] | Potency [9] | Potency [10] | Potency [12] | Potency [13] | Potency [14] | Potency [20] | Potency [15]
active: Potency [19] 8.91 µM

CCCCCCCCCCCCSCCOCCO
inactive: Potency [1] | Potency [3] | Potency [16] | Potency [4] | Potency [17] | outcome [18] | outcome [5] | outcome [6] | outcome [7] | outcome [8] | Potency [9] | Potency [10] | Potency [11] | Potency [12] | Potency [13] | max activation [19] -0.35% | Potency [20]

CC(=O)c1ccc(Cl)c(Cl)c1Cl
inactive: Potency [1] | Potency [2] | Potency [4] | Potency [17] | outcome [18] | outcome [5] | outcome [6] | outcome [7] | outcome [8] | Potency [9] | Potency [10] | Potency [11] | Potency [12] | Potency [13] | Potency [14] | Potency [15]

Nc1ccc(-c2ccc(F)cc2)cc1
inactive: Potency [1] | Potency [3] | Potency [4] | Potency [17] | outcome [18] | outcome [5] | outcome [6] | outcome [7] | outcome [8] | Potency [9] | Potency [10] | Potency [11] | Potency [12] | Potency [13]
active: Potency [16] 6.11 µM | Potency [14] 30.6 µM

Cc1c(Nc2ncccc2C(=O)O)cccc1C(F)(F)F
inactive: Potency [1] | Potency [2] | Potency [16] | outcome [18] | outcome [5] | outcome [6] | outcome [7] | outcome [8] | Potency [9] | Potency [10] | Potency [11] | Potency [12] | max activation [19] -1.47% | Potency [20] | Potency [15]

CO[C@@H]1COCC[C@@H]1N[C@@H]1CC[C@@](C(=O)N2CCc3ncc(C(F)(F)F)cc3C2)(C(C)C)C1
inactive: Potency [1] | Potency [2] | Potency [4] | outcome [18] | outcome [5] | outcome [6] | outcome [7] | outcome [8] | Potency [9] | Potency [10] | Potency [11] | Potency [12] | Potency [13] | Potency [14]
active: Potency [15] 35.4 µM

CC(C)C/C=C(\C=O)c1ccccc1
active: Potency [14] 30.6 µM
inactive: Potency [1] | Potency [3] | Potency [16] | Potency [4] | Potency [17] | outcome [18] | outcome [5] | outcome [6] | outcome [7] | outcome [8] | Potency [9] | Potency [10] | Potency [12]

C/C(=C(\CCO)SS/C(CCO)=C(\C)N(C=O)Cc1cnc(C)nc1N)N(C=O)Cc1cnc(C)nc1N
inactive: Potency [1] | Potency [3] | Potency [16] | Potency [4] | Potency [17] | outcome [18] | outcome [5] | outcome [6] | outcome [7] | outcome [8] | Potency [10] | Potency [11] | Potency [12] | Potency [14] | max activation [19] -1.12% | Potency [20] | Potency [15]

OCC(O)c1ccccc1 (centres undefined)
inactive: Potency [1] | Potency [2] | Potency [3] | outcome [18] | outcome [5] | outcome [6] | outcome [7] | outcome [8] | Potency [10] | Potency [11] | Potency [12] | Potency [13] | Potency [15]

c1ccc(CCNc2nc(-c3ccccc3)cs2)cc1
inactive: Potency [1] | Potency [2] | Potency [3] | Potency [17] | outcome [5] | outcome [6] | outcome [7] | outcome [8] | Potency [10] | Potency [11] | Potency [12] | Potency [13]
active: Potency [14] 3.76 µM | Potency [15] 17.4 µM

CS(C)=O
inactive: Potency [1] | Potency [3] | Potency [16] | Potency [4] | Potency [17] | outcome [18] | outcome [5] | outcome [6] | Potency [9] | Potency [10] | Potency [11] | Potency [12] | Potency [13] | Potency [14]

O=C1C=CCCC1
inactive: Potency [1] | Potency [3] | Potency [16] | Potency [4] | Potency [17] | outcome [18] | outcome [5] | outcome [6] | Potency [9] | Potency [10] | Potency [11] | Potency [12] | Potency [14]

CC(C)NC(=O)c1ccccc1N
inactive: Potency [1] | Potency [2] | outcome [18] | outcome [5] | outcome [6] | outcome [7] | outcome [8] | Potency [9] | Potency [10] | Potency [11] | Potency [12] | Potency [13] | Potency [14] | Potency [15]
